From PubChem BioAssay (NCATS) come the findings set out here.

Results filed as inconclusive are left out. A call without a number means that no potency is given here. Calls of active or inactive are those of the source. Calls follow the shape of the dose curve; as a rule, active = well fitted curve in the direction sought with a large enough effect; inconclusive = small, poorly fitted or top-dose-only effect, or another doubt; inactive = no such curve, though single readings can be large; an effect the other way counts as inactive or inconclusive.

A short description of the first experiment: Cell Viability - LYMP1-003 - Assay at 24 hr (AID 963). Conditions: LYMP1-003 lymphoblastoid cell viability; series mostly up to 92.2 µM. In short, it runs like this:
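Concentration-response qHTS: ATP loss measured by CellTiter-Glo luminescence after 24 h compound exposure at 37 C. Cells were LYMP1-003 human lymphoblastoid, 2500 per well. AC50 derived via standard Hill equation modeling.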
As to `CC/C(C)=N/O`, the Potency entry was “inactive”.
In the case of `Nc1c(Cl)cc(Cl)cc1Cl`, the Potency result was “inactive”.
As to `Nc1ccc(Cl)cc1[N+](=O)[O-]`, the Potency result is “inactive”.
Same read-out and setting: under `OC/C(Br)=C(\Br)CO` stands “inactive”; under `CCOC(=O)C(C)C(C)=O` (stereo unspecified), “inactive”.
On the same count and under the same terms, the same measure for `C1CCC2OC2C1` (stereo unspecified): “inactive”.
For `Nc1ccc([N+](=O)[O-])c(N)c1`, the Potency result was “inactive”.
The same measure, in the same setting: under `CSc1ccc(C=O)cc1` stands “inactive”; under `O=C(Cl)c1ccccc1[N+](=O)[O-]`, “inactive”.
With `Nc1cccc([N+](=O)[O-])c1`, the Potency result is “inactive”.
On the same count and under the same terms, under `CCOCCOCC` stands “inactive”; under `CC(C)(O)C(=O)O`, “inactive”; under `CC(=O)OCCC(C)C`, “inactive”.
Still for that read-out and setting: under `CCC(C)(C)C` stands “inactive”; under `CC(C)CO`, “inactive”; under `O=C1OC(=O)c2cc([N+](=O)[O-])ccc21`, “inactive”.
The same measure, in the same setting: under `COC(=O)CCCC(=O)OC` stands “inactive”; under `NC=O`, “inactive”; under `O=C(Cl)c1cccc([N+](=O)[O-])c1`, “inactive”.
Turning to `C=CCCCCCCC=C`, the Potency result was “inactive”.
Same read-out and setting: the same measure for `O=C(O)CNC(=O)c1ccc(CO)o1`: “inactive”; for `Nc1cccc(O)c1`: “inactive”; for `CCOCCO`: “inactive”.
The same measure, in the same setting: under `O=C(Cl)c1c(Cl)cccc1Cl` stands “inactive”.

Another experiment can be described thus: Cell Viability - LYMP1-003 - Assay at 40 hr (AID 964). Also: nearly all actives have a fitted effect of over 60% in size. Conditions: LYMP1-003 lymphoblastoid viability; series mostly up to 92.2 µM. The method, boiled down: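 Viability is taken as cellular ATP, read by CellTiter-Glo luminescence after 40 h of compound exposure at 37 C. Cells: human lymphoblastoid line LYMP1-003 at 2500/well; AC50 values derived by Hill-equation fitting of concentration-response data.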
Regarding `CC/C(C)=N/O`, the Potency entry is “inactive”.
Still for that read-out and setting: the same measure for `Nc1c(Cl)cc(Cl)cc1Cl`: “inactive”.
The same measure, in the same setting: the same measure for `OC/C(Br)=C(\Br)CO`: “inactive”; for `CC(=O)OC(C)C`: “inactive”.
Still for that read-out and setting: the same measure for `C=CCn1c(=O)n(CC=C)c(=O)n(CC=C)c1=O`: “inactive”; for `CCCCCCCCCCCCOCC1CO1` (stereo unspecified): “inactive”; for `CCOC(=O)C(C)C(C)=O` (stereo unspecified): “inactive”.
For the compound `Oc1cccc(Nc2ccccc2)c1`, the Potency result is “inactive”.
Same read-out and setting: under `Nc1ccc([N+](=O)[O-])c(N)c1` stands “inactive”; under `CSc1ccc(C=O)cc1`, “inactive”; under `O=C(Cl)c1ccccc1[N+](=O)[O-]`, “inactive”.
Still for that read-out and setting: under `Nc1cccc([N+](=O)[O-])c1` stands “inactive”.
The same measure, in the same setting: under `CCOCCOCC` stands “inactive”; under `O=[N+]([O-])c1cccc(Cl)c1`, “inactive”; under `CCC(C)(C)C(=O)O`, “inactive”.
In the case of `C/C(C=O)=C/c1ccccc1`, the Potency result is “inactive”.
Same read-out and setting: under `CC(C)(O)C(=O)O` stands “inactive”; under `CC(=O)OCCC(C)C`, “inactive”; under `CCC(C)(C)C`, “inactive”.
The same measure, in the same setting: the same measure for `CC(C)CO`: “inactive”.
Still for that read-out and setting: under `CCOc1cccc(N)c1` stands “inactive”.
With `O=C1OC(=O)c2cc([N+](=O)[O-])ccc21`, the Potency entry was “inactive”.
The same measure, in the same setting: under `NC=O` stands “inactive”.
Still for that read-out and setting: under `O=C(Cl)c1cccc([N+](=O)[O-])c1` stands “inactive”; under `Cc1ccc2oc(=O)ccc2c1`, “inactive”.
On the same count and under the same terms, under `CC(=O)CCc1ccccc1` stands “inactive”; under `C=CCCCCCCC=C`, “inactive”.
For `O=C(O)CNC(=O)c1ccc(CO)o1`, the Potency result was “inactive”.
`Clc1ccccn1`: the Potency result is “inactive”.
With `Nc1cc([N+](=O)[O-])ccc1C(=O)O`, the Potency result was “inactive”.
Same read-out and setting: the same measure for `Nc1cccc(O)c1`: “inactive”.
Still for that read-out and setting: the same measure for `CCOCCO`: “inactive”.
Same read-out and setting: under `O=C(Cl)c1c(Cl)cccc1Cl` stands “inactive”; under `ICCc1ccccc1`, “inactive”.

The nature of the next experiment: Cell Viability - LYMP2-003 (AID 965).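 Also: cells exposed to compounds for 24 h before reading; nearly all actives have a fitted effect of over 50% in size.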 Conditions: LYMP2-003 lymphoblastoid cell viability; series mostly up to 92.2 µM. The method, boiled down:
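Human lymphoblastoid cells (2500/well) were pre-incubated 5 hr at 37 C, then exposed to compounds over a concentration range for 24 hr at 37 C. Intracellular ATP was read by CellTiter-Glo luminescence; AC50 came from Hill-equation fits.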
`CC/C(C)=N/O`: the Potency entry is “inactive”.
Same read-out and setting: the same measure for `Nc1c(Cl)cc(Cl)cc1Cl`: “inactive”; for `Nc1ccc(Cl)cc1[N+](=O)[O-]`: “inactive”.
On the same count and under the same terms, under `OC/C(Br)=C(\Br)CO` stands “inactive”; under `CCC=O`, “inactive”.
As for `CC(=O)OC(C)C`, the Potency result was “inactive”.
The same measure, in the same setting: the same measure for `C=CCn1c(=O)n(CC=C)c(=O)n(CC=C)c1=O`: “inactive”; for `CCCCCCCCCCCCOCC1CO1` (stereo unspecified): “inactive”.
In the case of `CCOC(=O)C(C)C(C)=O` (stereo unspecified), the Potency entry is “inactive”.
The same measure, in the same setting: under `C1CCC2OC2C1` (stereo unspecified) stands “inactive”.
The same measure, in the same setting: under `Nc1ccc([N+](=O)[O-])c(N)c1` stands “inactive”.
Still for that read-out and setting: under `CSc1ccc(C=O)cc1` stands “inactive”; under `O=C(Cl)c1ccccc1[N+](=O)[O-]`, “inactive”.
Take `Nc1cccc([N+](=O)[O-])c1`: the Potency result was “inactive”.
Same read-out and setting: under `CCOCCOCC` stands “inactive”.
Still for that read-out and setting: under `C=CC(=O)NC(C)C` stands “inactive”.
Same read-out and setting: under `O=[N+]([O-])c1cccc(Cl)c1` stands “inactive”; under `C/C(C=O)=C/c1ccccc1`, “inactive”; under `CC(C)(O)C(=O)O`, “inactive”.
Consider `CC(=O)OCCC(C)C`, for which the Potency entry is “inactive”.
`CCC(C)(C)C`: the Potency entry is “inactive”.
The same measure, in the same setting: under `CC(C)CO` stands “inactive”; under `CCOc1cccc(N)c1`, “inactive”; under `O=C1OC(=O)c2cc([N+](=O)[O-])ccc21`, “inactive”.
On the same count and under the same terms, under `COC(=O)CCCC(=O)OC` stands “inactive”; under `Cc1ccc2oc(=O)ccc2c1`, “inactive”; under `CC(=O)CCc1ccccc1`, “inactive”.
Same read-out and setting: the same measure for `C=CCCCCCCC=C`: “inactive”; for `Clc1ccccn1`: “inactive”.
Consider `Nc1cc([N+](=O)[O-])ccc1C(=O)O`, for which the Potency entry was “inactive”.
The same measure, in the same setting: the same measure for `Nc1cccc(O)c1`: “inactive”; for `O=C(Cl)c1c(Cl)cccc1Cl`: “inactive”; for `ICCc1ccccc1`: “inactive”.

The nature of the next experiment: Cell Viability - LYMP2-004 (AID 966). Also: nearly all actives have a fitted effect of over 65% in size. Conditions: LYMP2-004 lymphoblastoid cell viability, qHTS; series mostly up to 92.2 µM. In short, it runs like this:
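AC50 values come from Hill modelling of concentration-dependent loss of intracellular ATP, measured by CellTiter-Glo luminescence. Human LYMP2-004 lymphoblastoid cells (2500/well) were exposed to compound for 24 h at 37 C.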
As for `CC/C(C)=N/O`, the Potency entry was “inactive”.
On the same count and under the same terms, the same measure for `Nc1ccc(Cl)cc1[N+](=O)[O-]`: “inactive”; for `CCC=O`: “inactive”; for `CC(=O)OC(C)C`: “inactive”.
Still for that read-out and setting: the same measure for `CCCCCCCCCCCCOCC1CO1` (stereo unspecified): “inactive”; for `CCOC(=O)C(C)C(C)=O` (stereo unspecified): “inactive”.
Still for that read-out and setting: the same measure for `Oc1cccc(Nc2ccccc2)c1`: “inactive”; for `Nc1ccc([N+](=O)[O-])c(N)c1`: “inactive”.
For `CSc1ccc(C=O)cc1`, the Potency entry is “inactive”.
The same measure, in the same setting: under `O=C(Cl)c1ccccc1[N+](=O)[O-]` stands “inactive”; under `CCOCCOCC`, “inactive”; under `C=CC(=O)NC(C)C`, “inactive”.
The same measure, in the same setting: the same measure for `O=[N+]([O-])c1cccc(Cl)c1`: “inactive”.
In the case of `CCC(C)(C)C(=O)O`, the Potency result was “inactive”.
The same measure, in the same setting: under `C/C(C=O)=C/c1ccccc1` stands “inactive”; under `CC(C)(O)C(=O)O`, “inactive”.
As to `CC(=O)OCCC(C)C`, the Potency result is “inactive”.
Still for that read-out and setting: the same measure for `CCC(C)(C)C`: “inactive”; for `CC(C)CO`: “inactive”.
In the case of `O=C1OC(=O)c2cc([N+](=O)[O-])ccc21`, the Potency entry is “inactive”.
As to `COC(=O)CCCC(=O)OC`, the Potency entry was “inactive”.
Still for that read-out and setting: under `NC=O` stands “inactive”; under `O=C(Cl)c1cccc([N+](=O)[O-])c1`, “inactive”; under `Cc1ccc2oc(=O)ccc2c1`, “inactive”.
Still for that read-out and setting: the same measure for `C=CCCCCCCC=C`: “inactive”; for `O=C(O)CNC(=O)c1ccc(CO)o1`: “inactive”; for `Clc1ccccn1`: “inactive”.
As to `Nc1cc([N+](=O)[O-])ccc1C(=O)O`, the Potency result was “inactive”.
The same measure, in the same setting: under `CCOCCO` stands “inactive”.
`ICCc1ccccc1`: the Potency result was “inactive”.
